Most compounds without a hit are left out; they make up all but 3% or so of the library.
BioA inh: blocks M. tuberculosis BioA enzyme activity; purified M. tuberculosis BioA enzyme, plate reader; inhibition, % at 9.99 µM; actives 0.096% (n = 360,000); AID 602481; in the data active means inhibition above about 40%
Vc quorum ag: quorum light induction in luxS cqsA deficient V. cholerae. AID 588436. actives 0.16% (n = 350,000). activation, % at 18.7 µM. V. cholerae BH1578 lux reporter, luminescence, 6 h; in the data active means activation mostly above about 9.7%, no sharp cut-off
GDH-TPI counter-1: GDH-TPI coupled enzyme inhibition counter-screen | inhibition, % at 4.8 µM | AID 588335 | actives 1.2% (n = 360,000) | GDH-TPI coupled enzyme counterscreen, NADH absorbance; in the data active means inhibition above about 30%;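 further: 0% = DMSO wells and 100% = wells lacking the enzyme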
FBA Mtb inh: inhibitors of M. tuberculosis fructose-bisphosphate aldolase; purified M. tuberculosis FBA, fluorescence read-out; inhibition, % at 1 µM; actives 2.3% (n = 360,000); AID 588726;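 further: 0% = vehicle and 100% = reference inhibitor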
Target sequence (P9WQA3 whole entry, looked up): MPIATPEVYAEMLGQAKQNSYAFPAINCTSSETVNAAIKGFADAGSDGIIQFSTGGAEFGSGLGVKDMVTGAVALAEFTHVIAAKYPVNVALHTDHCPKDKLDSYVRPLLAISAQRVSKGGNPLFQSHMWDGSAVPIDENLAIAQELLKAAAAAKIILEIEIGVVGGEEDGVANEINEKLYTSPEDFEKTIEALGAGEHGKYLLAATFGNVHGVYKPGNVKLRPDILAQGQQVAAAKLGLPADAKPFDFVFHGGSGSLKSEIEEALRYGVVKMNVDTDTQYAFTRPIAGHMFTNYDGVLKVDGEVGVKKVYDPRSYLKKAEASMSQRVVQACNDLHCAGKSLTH
Mtb FBA confirm: confirmation of M. tuberculosis fructose-bisphosphate aldolase inhibitors; shares compounds with FBA Mtb inh; purified M. tuberculosis FBA, fluorescence read-out; inhibition, % at 1 µM; actives 78% (n = 5,600);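 further: 0% = vehicle wells and 100% = reference inhibitor wells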
GDH-TPI counter-2: inhibits GDH-TPI coupling enzymes, flagging Mtb FBA hits; shares compounds with FBA Mtb inh; GDH-TPI coupled enzyme counterscreen, fluorescence; inhibition, % at 1 µM; actives 81% (n = 5,600); in the data active means inhibition above about 10%
GDH-TPI DR: GDH-TPI dose response counter-screen for Mtb FBA; shares compounds with FBA Mtb inh; GDH-TPI coupled enzyme assay, fluorescence, artifact counterscreen; IC50, µM; actives 79% (n = 170); AID 652145; call rule not given here
* = called active by the depositor; i = inactive; / = no result shown; + = active, no number. Unless noted, no stated cut-off is given here; in the data, active means inhibition above about 27%; inactive means the rest.

SMILES	BioA inh	Vc quorum ag	GDH-TPI counter-1	FBA Mtb inh	Mtb FBA confirm	GDH-TPI counter-2	others
CCCNC(=O)C[C@@H]1CC[C@H]2[C@@H](COC[C@H](O)CN2C(=O)c2cccnc2)O1	-3.1	/	/	/	/	/
O=S(=O)(O)c1cccc2cccc(Nc3ccccc3)c12	6.1	i	30.9*	95.4*	+	+
CCOc1ccc(Cl)cc1CSc1n[nH]c(CC)n1	-1.6	1.4	0.5	34.5*	4.7	0.3
C[C@H](CO)N1C[C@H](C)[C@H](CN(C)C(=O)Nc2ccc(C(F)(F)F)cc2)Oc2ccc(NC(=O)Cn3cnnn3)cc2C1=O	-1.7	/	/	/	/	/
C[C@@H]1CN([C@@H](C)CO)C(=O)c2cc(NC(=O)Cc3ccccc3)ccc2O[C@@H]1CN(C)Cc1ccc2c(c1)OCO2	1.7	/	/	/	/	/
Nc1ccccc1C(=O)NCCN1CCNC1=O	/	1.1	10.2	92.6*	89.9*	76.9*
N#Cc1ccc(-c2ccc(OCC(O)CN3CCOCC3)cc2)cc1 (centres undefined)	/	-0.2	-5.2	40.1*	4.1	-0.8
C[C@H](CO)N1C[C@H](C)[C@@H](CN(C)S(C)(=O)=O)Oc2ccc(NS(C)(=O)=O)cc2CC1=O	-1.6	/	/	/	/	/
COc1ccc(-c2cn3cccnc3n2)cc1NC(=O)c1cccs1	/	-0.3	19.2	18.4	/	/
O=C1c2ccccc2NC(c2cccnc2)N1c1ccccc1F (centres undefined)	/	-0.3	1.5	70.7*	2.6	-1.9
O=C(O)c1ccccc1Nc1ccnc(Cl)n1	/	-2.3	10.1	27.8*	+	143.9*
COc1ccccc1CN(C)C[C@H]1OCc2cn(nn2)CCCC(=O)N([C@H](C)CO)C[C@H]1C	-0.4	/	/	/	/	/
COc1ccccc1-c1cc2nc(-c3ccccc3)cc(N3CCN(C(=O)c4ccco4)CC3)n2n1	0.3	-2.1	6.2	48.5*	53.6*	43.0*
O=C(C[C@H]1CC[C@@H]2[C@H](COC[C@H](O)CN2C(=O)Nc2ccc(F)cc2)O1)NC1Cc2ccccc2C1	-1.6	/	/	/	/	/
COc1ccccc1-c1cc2nc(-c3ccccc3)cc(N3CCN(C(=O)c4ccoc4)CC3)n2n1	-0.3	-0.4	12.4	55.5*	4.4	0.6
CC(C)n1nnnc1SCC(=O)NCc1cccs1	-2.2	-0.3	3.7	2.6	/	/
O=C(c1ccco1)N1CCN(C(=O)c2cccn3c(=O)c4c5c(sc4nc23)CCCC5)CC1	/	-0.5	27.7	33.6*	188.8*	145.1*
O=C(NCc1ccccc1)c1ccco1	-1.0	i	7.8	1.2	/	/
O=C1CC(O)(C(F)F)Oc2ccc3ccccc3c21 (centres undefined)	/	i	6.1	43.8*	31.2*	22.0*
COc1ccc(O)c(/C=N/NC(=S)Nc2cccc(S(=O)(=O)N(C)C)c2)c1	-1.1	-2.4	6.0	4.3	/	/
COC(=O)C1C(O)=C(C=NC2CCCCC2)C(=O)CC1(C)C (centres undefined)	-2.0	-0.8	-2.2	28.4*	146.6*	115.0*
Cc1ccc(C2Nc3ccccc3C(=O)N2CCCN2CCOCC2)cc1 (centres undefined)	/	i	5.4	58.7*	102.0*	108.0*
O=C(Nc1cccnc1)c1cccc(-c2cc3ccccc3oc2=O)c1	/	-0.5	-1.9	2.7	/	/
CCCn1nc2cc(C(=O)NCc3ccc(C)cc3)ccc2c1OC	-0.9	i	8.6	58.5*	44.8*	35.1*
O=c1oc(Nc2cccc(Cl)c2)nc2ccccc12	/	-0.1	-5.8	47.8*	34.1*	18.1*
SMILES	BioA inh	Vc quorum ag	GDH-TPI counter-1	FBA Mtb inh	Mtb FBA confirm	GDH-TPI counter-2	others
CCC(C)n1c(SC(C)C#N)nc2ccccc2c1=O (centres undefined)	12.6	-1.7	6.5	3.2	/	/
CCOC(=O)Cc1nnc(NC(=O)COc2ccc(F)cc2)s1	0.2	-0.3	2.2	4.4	/	/
COc1cccc(/C=C/c2nc(S(=O)(=O)c3ccccc3)c(N3CCC(C(N)=O)CC3)o2)c1	0.2	-0.6	31.0*	38.1*	21.9	7.6	GDH-TPI DR=1.34*
CNC[C@@H]1Oc2ccc(NC(=O)Nc3cccc4ccccc34)cc2CC(=O)N([C@@H](C)CO)C[C@@H]1C	-2.1	/	/	/	/	/
O=C(COc1ccccc1)Nc1ccc(-c2nnc(-c3ccco3)o2)cc1	0.0	11.1	3.4	35.7*	4.4	4.6
C[C@@H]1CN([C@H](C)CO)C(=O)c2cccc(NS(=O)(=O)c3ccccc3)c2O[C@H]1CN(C)Cc1ccc(C(F)(F)F)cc1	-0.2	/	/	/	/	/
CCc1ccc2oc(=O)cc(CN3CCN(Cc4ccccc4)CC3)c2c1	-1.9	i	5.5	0.8	/	/
Fc1ccc(-c2cc3nc(-c4ccccc4)cc(N4CCN(CCN5CCOCC5)CC4)n3n2)cc1	0.0	i	10.6	49.1*	89.9*	72.0*
Cc1noc(C)c1NC(=O)Nc1ccc2c(c1)C(=O)N([C@@H](C)CO)C[C@H](C)[C@H](CN(C)CC1CC1)O2	-4.6	/	/	/	/	/
COc1ccc2sc(N(CCN(C)C)C(=O)/C=C/c3cccs3)nc2c1	/	-0.7	28.4	3.3	/	/
CCO[C@@H]1c2c(ccc3ccc(=O)oc23)OC(C)(C)[C@H]1O	0.0	i	17.0	55.6*	21.1	8.4	GDH-TPI DR=2.89*
Cc1ccc(C2CC(c3ccccc3)=NN2c2ccccc2)o1 (centres undefined)	/	-0.3	6.2	42.9*	15.3	7.8	GDH-TPI DR=1.28*
O=C(c1cc(-c2cccs2)nc2ccccc12)N1CCN(S(=O)(=O)c2ccccc2)CC1	-3.4	i	25.9	57.0*	97.7*	75.7*
NNc1nc2sc3c(c2c(=O)n1C1CCCCC1)CCN(Cc1ccccc1)C3	0.1	-0.4	-7.7	4.4	/	/
COC(=O)[C@@H]1[C@@H](CO)[C@@H]2Cn3c(ccc(-c4ccc(F)cc4)c3=O)[C@@H]2N1C(=O)C1CCC1	-1.0	/	/	/	/	/
c1ccc(-c2ccc(-c3ccccc3)[nH]2)cc1	-0.8	i	18.4	64.4*	178.2*	163.3*
C[C@@H]1CN([C@H](C)CO)C(=O)c2cc(-c3cccc(C#N)c3)cnc2O[C@@H]1CN(C)C(=O)c1ccccn1	8.8	/	/	/	/	/
